Lassa entry = inhibitors of Lassa virus binding or entry into cells; Lassa virus pseudotyped entry inhibition, cell-based qHTS; Potency, µM (series often up to 49.2 µM), for inactives: at the highest dose activity change, negative = inhibition, actives largely listed as inhibitors; AID 720533; 18,000 compounds, 4.1% hits
Marburg entry = inhibitors of Marburg virus binding or entry into cells | Marburg virus pseudotype entry/binding inhibition, cell-based | Potency, µM (highest dose often 49.2 µM), inactives show at the highest dose activity change, negative = inhibition, hits mostly inhibitors | AID 720532 | 18,000 compounds, 6.5% hits
* hit, by the source's call; ? = inconclusive; . = not tested or not shown; ! = repeats disagree; [ ] = dose if it differs, or a comment. Hits are enriched below; roughly 7.1% of the tested compounds scored in any of these assays. The call rests on the fitted dose curve; tested in HEK293 cells. On the % scale 0 is the no-effect control and ±100 the full control effect; potency means the concentration at half of the fitted maximal effect.

SMILES | Lassa entry | Marburg entry
COC(=O)[C@H](CC(C)C)N(Cc1ccc(Br)cc1)S(=O)(=O)CCl | 20.9% | -7.2%
Cc1ncc2c(c1CNC(=O)c1ccc3c(c1)OCO3)CCN(C(=O)c1coc3c1C(=O)CCC3)C2 | -12.8% | -29.7%
CC(=O)O[C@@H]1[C@@H](O)C2OC3C=C(C)C(=O)[C@@H](O)[C@]3(CO)C1(C)C21CO1 (some centres undefined) | 0.562µM* | 0.355µM*
CC[N+](CC)(CC)CCOc1cccc(OCC[N+](CC)(CC)CC)c1OCC[N+](CC)(CC)CC | -3.0% | 14.1%
COc1cccc(Nc2nccc(-c3cnn4ncccc34)n2)c1 | ? | 0.315µM*
CC(C)CCOC(=O)c1ccc(N(C)C)cc1 | 8.0% | 7.9%
C[C@]12CC[C@H]3[C@@H](CCC4=C(Cl)C(=O)CC[C@@]43C)[C@@H]1CC[C@@H]2O | -19.5% | -2.4%
COC[C@H]1O[C@]2(c3ccccc3)CO[C@@H]1[C@@H](C=Cc1ccccc1)C2 | . | 26.1%[8.59 µM]
CN(Cc1cnc2nc(N)nc(N)c2n1)c1ccc(C(=O)N[C@H](CCC(=O)O)C(=O)O)cc1 | -12.3%[17.8 µM] | 31.6µM*
O=C(c1ccc(F)cc1)C1CCN(CCn2c(=S)[nH]c3ccccc3c2=O)CC1 | -10.3% | ?
CC[C@H](C)[C@H](NC(=O)[C@H](Cc1ccc(O)cc1)NC(=O)[C@H](Cc1cnc[nH]1)NC(=O)[C@H](CCCNC(=N)N)NC(=O)[C@H](CC(C)C)NC(=O)[C@H](C)NC(=O)[C@H](CO)NC(=O)[C@H](Cc1ccc(O)cc1)NC(=O)[C@H](Cc1ccc(O)cc1)NC(=O)[C@H](CCCNC(=N)N)NC(=O)[C@H](C)NC(=O)[C@H](CCSC)NC(=O)[C@H](CC(=O)O)NC(=O)[C@H](CCC(=O)O)NC(=O)[C@H](C)NC(=O)[C@@H]1CCCN1)C(=O)N[C@@H](CC(N)=O)C(=O)N[C@@H](CC(C)C)C(=O)N[C@H](C(=O)N[C@H](C(=O)N[C@@H](CCCNC(=N)N)C(=O)N[C@@H](CCC(N)=O)C(=O)N[C@@H](CCCNC(=N)N)C(=O)N[C@@H](Cc1ccc(O)cc1)C(N)=O)[C@@H](C)O)[C@@H](C)CC | -2.6% | 5.0%
CNC(=O)O/N=C/C(C)(C)SC | 3.3% | -1.0%
CCOC(=O)C(CCc1ccccc1)NC1CCc2ccccc2N(CC(=O)O)C1=O (centres undefined) | -1.4% | 3.2%
Nc1ccc(S(=O)(=O)Nc2ccccc2)cc1 | -14.3% | 6.3%
CC(=O)N1CC[C@@H]2CC(=O)C[C@@H](C)[C@@H]21 | 0.5%[107 µM] | -6.4%[107 µM]
CCC[C@H]1CN(c2ccc(OC)cc2)C(=O)[C@H]1CC(=O)Nc1ccccc1 | . | -23.4%
CC(C)C1C(=O)N(Cc2cn(CC3CCCCC3)nn2)CCS(=O)(=O)N1Cc1ccc(-c2ccc(Cl)nc2)cc1 (centres undefined) | 11.4% | ?
C[C@@H]1CCC[C@]2(C)CCCC[C@@]12O | 1.4% | 6.1%
COc1ccc2c(c1)[C@@]1(OCCC=C[C@@H]1C)C(=O)N2Cc1ccccc1C(F)(F)F | 16.5%[8.59 µM] | -14.7%[8.59 µM]
CO[C@@H]1[C@@H](O[C@@H]2O[C@H](C)[C@@H](O[C@H]3C[C@@](C)(O)[C@@H](OC(=O)CC(C)C)[C@H](C)O3)[C@H](N(C)C)[C@H]2O)[C@@H](CC=O)C[C@@H](C)C(=O)/C=C/C2OC2C[C@@H](C)OC(=O)C[C@H]1OC(C)=O (some centres undefined) | ? | 12.6µM*
CC#CC(=O)Nc1cc2c(Nc3ccc(F)c(Cl)c3)ncnc2cn1 | -2.0% | -16.4%
OC[C@H]1O[C@@H](n2cnc3c(NCc4ccccc4)ncnc32)[C@H](O)[C@@H]1O | ? | 28.2µM*
COc1ccc(CC2c3cc(OC)c(OC)cc3CCN2C)cc1OC (centres undefined) | -19.4% | 4.0%
O=C1NC(=O)c2c1c1c3ccccc3n3c1c1c2c2ccccc2n1C1CCC3O1 | ? | 1.12µM*
CCC1(C2CCN(Cc3ccccc3Cl)CC2)NC(=O)N(CC2COc3ccccc3O2)C1=O (centres undefined) | -8.9% | ?
SMILES | Lassa entry | Marburg entry
CCc1nn2ncccc2c1-c1ccnc(NC2CC2)n1 | . | -14.3%
CCCCC/C=C/C=C1/C(=O)C=C[C@@H]1C/C=C\CCCC(=O)O | 15.8µM*! | ?
CC(=O)C1CCC2C3CCC4CC(O)CCC4(C)C3CC(O)C12C (centres undefined) | 17.1% | -0.3%
C[C@H]1CC[C@@H]2[C@@H](C)[C@H]3[C@H](C[C@H]4[C@@H]5CC=C6C[C@@H](O[C@]7(O[C@H]8O[C@@H](C)[C@@H](O)[C@@H](O)[C@@H]8O)C[C@@H](O[C@@H]8O[C@H](CO)[C@@H](O)[C@H](O)[C@@H]8O)[C@@H](O)[C@H](CO)O7)CC[C@]6(C)[C@H]5CC[C@@]34C)N2C1 | 14.1%[17.8 µM] | 4.4%[17.8 µM]
C=CC(C)(O)CC1[C@@]2(C)CCCC(C)(C)C2CC[C@]1(C)O (some centres undefined) | -19.8% | -19.9%
CCN[C@H](C)Cc1cccc(C(F)(F)F)c1 | -14.1%[107 µM] | -23.8%[107 µM]
CC(C)C[C@H](NC(=O)CNC(=O)[C@H](Cc1ccc(O)cc1)NC(=O)[C@H](CO)NC(=O)[C@H](Cc1c[nH]c2ccccc12)NC(=O)[C@H](Cc1cnc[nH]1)NC(=O)[C@@H]1CCC(=O)N1)C(=O)N[C@@H](CCCN=C(N)N)C(=O)N1CCC[C@H]1C(=O)NCC(N)=O (stereo in doubt) | -13.2% | -1.9%
COCCOC(=O)C1=C(C)NC(C)=C(C(=O)OC(C)C)[C@H]1c1cccc([N+](=O)[O-])c1 | -6.3%[17.8 µM] | -2.3%[17.8 µM]
COc1ccc2c(c1)OC(=O)CC2c1ccccc1OC (centres undefined) | -8.9% | 13.1%
CCCCCCOc1ccc(C(=N)N(CCCC)CCCC)c2ccccc12 | 12.6µM* | 12.6µM*
CN1CCCC(CN2c3ccccc3Sc3ccccc32)C1 (centres undefined) | 28.2µM* | 11.2µM*
CC[C@]1(O)CC[C@H]2[C@@H]3CCC4=CCCC[C@@H]4[C@H]3CC[C@@]21C | 14.1µM* | -21.3%
COc1ccc2c(c1)-c1nc(-n3ncc(C(=O)NC[C@@H]4CCCN5CCCC[C@H]45)c3C)ncc1CC2 | 35.5µM* | 5.01µM*
CC1=C(O)C(=O)C=C2C1=CC=C1[C@]2(C)CC[C@@]2(C)C3C[C@](C)(C(=O)O)CC[C@@]3(C)CC[C@@]12C (some centres undefined) | 4.47µM* | 3.98µM*
COC(=O)CCC(C)C1CCC2C3CC[C@H]4CC(O)CC[C@@]4(C)C3CC(O)[C@]12C (some centres undefined) | -10.0% | -12.9%
NS(=O)(=O)c1cccc(N=Cc2c(O)[nH]c3ccccc23)c1 | -12.3% | ?
CN1CCN(C2Cc3ccccc3Sc3ccc(Cl)cc32)CC1 (centres undefined) | ? | 12.6µM*
CC[C@]1(O)CC(O[C@@H]2CC(N(C)C)C(O)C(C)O2)c2c(cc3c(c2O)C(=O)c2c(O)cccc2C3=O)C1C(=O)OC (some centres undefined) | -26.1% | 20µM*
